# Data reported in PubChem BioAssay (NCATS).
# Where “and” joins values, the source holds several entries; their conditions need not be identical. Equal entries are not always repeated. Inconclusive results are not listed. Calls of active or inactive are those of the source. Unless noted, calls follow the shape of the dose curve; as a rule, active = well fitted curve in the direction sought with a large enough effect; inconclusive = small, poorly fitted or top-dose-only effect, or another doubt; inactive = no such curve, though single readings can be large; an effect the other way counts as inactive or inconclusive.
# What was measured:
# [1] = qHTS Assay for Lipid Storage Modulators (AID 1519; calls by dose curve; as to activity change, negative = inhibition: % is scaled to controls: 0 for no effect and ±100 for the full control effect); conditions: Drosophila S3 cells, BODIPY lipid droplet/cell ratio, laser cytometry, cells loaded with oleic acid
# Procedure, shortened: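 Cells seeded at 5,000 per well were treated with compounds over a concentration series and loaded with oleic acid (400 uM, as added). Lipid droplet fluorescence (488 nm excitation, 500-530 nm channel) was read by laser-scanning cytometry and normalized to 20 uM Triacsin C.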
# [2] = biological target: Alpha-galactosidase A (Homo sapiens) (UniProt P06280); assay: Counterscreen for Glucocerebrosidase Inhibitors: qHTS Assay for Human alpha-Galactosidase at pH 4.5 (AID 992); conditions: purified enzyme, fluorogenic substrate; series mostly up to 76.9 µM; also: 0% is about no effect
# Chain of Alpha-galactosidase A (Homo sapiens) (P06280 whole entry, looked up): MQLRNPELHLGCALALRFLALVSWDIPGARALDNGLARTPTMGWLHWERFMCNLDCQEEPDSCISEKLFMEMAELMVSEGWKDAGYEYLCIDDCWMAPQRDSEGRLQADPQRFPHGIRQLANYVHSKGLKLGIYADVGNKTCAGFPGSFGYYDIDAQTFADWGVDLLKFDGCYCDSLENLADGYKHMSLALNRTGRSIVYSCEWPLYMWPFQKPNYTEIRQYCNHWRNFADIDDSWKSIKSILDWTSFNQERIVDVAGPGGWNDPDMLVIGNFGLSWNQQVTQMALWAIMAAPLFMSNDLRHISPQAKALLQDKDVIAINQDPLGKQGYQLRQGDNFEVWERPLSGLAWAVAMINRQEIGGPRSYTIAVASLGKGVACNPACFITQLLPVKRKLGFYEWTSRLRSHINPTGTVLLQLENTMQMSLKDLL
# Procedure, shortened: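 Quantitative HTS: compounds tested from 0.7 nM up to 77 uM against 2 nM enzyme with 80 uM 4-MU alpha-D-galactopyranoside. The 20 min room-temperature reaction is stopped with 1M NaOH/1M glycine, pH 10.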
# [3] = biological target: alpha-glucosidase (Oryza sativa, rice) (UniProt Q653V4); assay: Counterscreen for Glucocerebrosidase Inhibitors: qHTS Assay for Rice alpha-Glucosidase at pH 5.0 (AID 997); conditions: rice alpha-glucosidase enzyme activity; series mostly up to 76.9 µM;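 also: 0% = full activity with enzyme and -100% = basal without enzyme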
# Procedure, shortened: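 Rice alpha-glucosidase (4 nM final) with 400 uM 4-methylumbelliferyl-alpha-D-glucopyranoside in citrate buffer pH 5.0, 20 min at room temperature, stopped at pH 10; fluorescence 365/440 nm, compounds 0.7 nM–77 uM, AC50 from Hill fits.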
# [4] = biological target: DNA repair nuclease/redox regulator APEX1 (Homo sapiens) (UniProt P27695); assay: qHTS Validation Assay for Inhibitors of the Human Apurinic/apyrimidinic Endonuclease 1 (APE1) (AID 1705;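 also: TAMRA fluorescence gain over two minutes as APE1 cuts a quenched THF abasic duplex; % is scaled to controls: 0 for no effect and ±100 for the full control effect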); conditions: purified APE1 endonuclease activity, fluorescence, titration; series mostly up to 57.1 µM
# Chain of DNA repair nuclease/redox regulator APEX1 (Homo sapiens) (P27695 whole entry, looked up): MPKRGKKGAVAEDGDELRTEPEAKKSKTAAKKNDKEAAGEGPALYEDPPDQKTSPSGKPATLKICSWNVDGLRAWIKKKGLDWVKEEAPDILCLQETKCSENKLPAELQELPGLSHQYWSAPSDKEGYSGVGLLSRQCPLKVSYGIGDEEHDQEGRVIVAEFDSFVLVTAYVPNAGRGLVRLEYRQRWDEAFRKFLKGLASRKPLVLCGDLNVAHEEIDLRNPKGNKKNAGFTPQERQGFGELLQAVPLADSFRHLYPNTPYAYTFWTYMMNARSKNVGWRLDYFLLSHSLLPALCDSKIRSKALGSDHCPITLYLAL
# Procedure, shortened: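 Substrate: 50 nM final fluorophore/quencher THF-abasic duplex. Enzyme preincubated with compounds 15 min, RT. Progress derived from fluorescence difference, third minus first kinetic read.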
# [5] = Validation of Assay for Modulators of Lamin A Splicing (AID 1459; active = well fitted curve in the direction sought with a large enough effect in the signal ratio; the % refers to the signal ratio;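 also: cells exposed to compound for two days before reading; 0% is about no effect; ratio rise marks activators and ratio drop marks inhibitors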); conditions: Lamin A splicing dual RFP/GFP fluorescence reporter; series mostly up to 9.22 µM
# Procedure, shortened: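 Dual-reporter HeLa S3 line (lamin A-EGFP minigene, DsRed2) treated with compounds 48 hrs, 0.5% DMSO final. Endpoint: EGFP/DsRed2 total intensity ratio from laser-scanning microplate cytometry.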
# [6] = Cell Viability - LYMP2-018 (AID 985); conditions: LYMP2-018 lymphoblastoid cells, viability (qHTS); series mostly up to 92.2 µM;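 also: compound exposure lasted 24 hr at 37 °C; nearly all actives have a fitted effect of over 50% in size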; also: potency is read from the fitted curve at half-maximal effect
# Procedure, shortened: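 Acute cytotoxicity is scored as a concentration-dependent drop in intracellular ATP after 24 hr exposure of the lymphoblastoid line in complete culture medium, measured by luciferase luminescence. Potency is expressed as AC50 from Hill modelling.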
# [7] = Cell Viability - LYMP2-020 (AID 986); conditions: series mostly up to 92.2 µM;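 also: cells exposed to compound for 24 h at 37 °C; nearly all actives have a fitted effect of over 55% in size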; also: potency is read from the fitted curve at half-maximal effect
# Procedure, shortened: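 Acute cytotoxicity in a human lymphoblastoid line is scored as a concentration-dependent fall in cellular ATP after 24 hr at 37 C in complete medium. The positive control is tetraoctylammonium bromide, and potency is given as Hill-fit AC50.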
# [8] = Cell Viability - LYMP2-026 (AID 989); conditions: LYMP2-026 lymphoblastoid cell viability, qHTS; series mostly up to 92.2 µM;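 also: cells exposed to compound for 24 h at 37 °C; nearly all actives have a fitted effect of over 50% in size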; also: potency is read from the fitted curve at half-maximal effect
# Procedure, shortened: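 Concentration-dependent loss of intracellular ATP in human lymphoblastoid cells after 24 hr at 37 C, quantified by luciferase luminescence. AC50 derived from standard Hill equation.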
# [9] = Cell Viability - LYMP1-002 - Assay at 24 hr (AID 993); conditions: LYMP1-002 lymphoblastoid cells viability; series mostly up to 92.2 µM; also: potency is read from the fitted curve at half-maximal effect
# Procedure, shortened: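 qHTS, LYMP1-002 lymphoblastoid, 24 h cpd, 37 C, CellTiter-Glo ATP luminescence; AC50 via Hill eq.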
# [10] = Cell Viability - LYMP1-002 - Assay at 40 hr (AID 994); conditions: LYMP1-002 lymphoblastoid cell viability; series mostly up to 92.2 µM; also: nearly all actives have a fitted effect of over 60% in size; also: potency is read from the fitted curve at half-maximal effect
# Procedure, shortened: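 Viability in the human lymphoblastoid line was measured as intracellular ATP via CellTiter-Glo after 40 hr compound exposure. Tetraoctylammonium bromide served as positive control.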
# [11] = measured here: cell count channel max response
# [12] = measured here: lipid channel max response
smiles,measurement,setting,value
COc1ccc(-c2coc3cc(O)ccc3c2=O)cc1,"activity change, negative = inhibition",[1]; at 57.5 µM (top of the series),-1.11% (inactive)
same,max response,[1]; [11],3.06%
same,max response,[1]; [12],2.76%
O=c1cc(-c2ccccc2)oc2cc(O)cc(O)c12,"activity change, negative = inhibition",[1]; at 25.7 µM (top of the series),-11.6% (inactive)
same,"activity change, negative = inhibition",[1]; at 57.5 µM (top of the series),1.96% (inactive) and -20.6% (inactive)
same,max response,[1]; [11],-13.1% and 8.12% and 6.97%
same,max response,[1]; [12],-20.8% and 15.3% and -13.5%
COc1ccccc1N1CCN(CCCNc2cc(=O)n(C)c(=O)n2C)CC1,outcome,[2],inactive
same,outcome,[3],inactive
same,"activity change, negative = inhibition",[1]; at 25.7 µM (top of the series),0.233% (inactive)
same,"activity change, negative = inhibition",[1]; at 57.5 µM (top of the series),1.54% (inactive)
same,max response,[1]; [11],-9.35% and -6.19%
same,max response,[1]; [12],-9.3% and -4.74%
same,outcome,[4],inactive
O=C1NCC2(CCN(CCc3ccccc3)CC2)O1,outcome,[2],inactive
same,outcome,[3],inactive
same,outcome,[5],inactive
same,"activity change, negative = inhibition",[1]; at 25.7 µM (top of the series),-2.42% (inactive)
same,"activity change, negative = inhibition",[1]; at 57.5 µM (top of the series),11.9% (inactive) and -0.152% (inactive)
same,max response,[1]; [11],-3.3% and 25.9% and -24.6%
same,max response,[1]; [12],-4.45% and 48.5% and -24.1%
same,outcome,[4],inactive
O=c1c(O)c(-c2ccc(O)cc2)oc2cc(O)cc(O)c12,Potency,[6],inactive
same,Potency,[7],inactive
same,Potency,[8],inactive
same,Potency,[9],inactive
same,Potency,[10],inactive
same,"activity change, negative = inhibition",[1]; at 25.7 µM (top of the series),-1.01% (inactive)
same,"activity change, negative = inhibition",[1]; at 57.5 µM (top of the series),9.57% (inactive)
same,max response,[1]; [11],-23.1% and 1.49%
same,max response,[1]; [12],-23.3% and 13.5%
CCN(CC)CCOC(=O)c1ccc(N)cc1,outcome,[2],inactive
same,outcome,[3],inactive
same,"activity change, negative = inhibition",[1]; at 25.7 µM (top of the series),-0.292% (inactive)
same,"activity change, negative = inhibition",[1]; at 57.5 µM (top of the series),1.41% (inactive)
same,max response,[1]; [11],4.92% and -22.1%
same,max response,[1]; [12],5.47% and -19.5%
same,outcome,[4],inactive
COc1ccc(C2Sc3ccccc3N(CCN(C)C)C(=O)C2OC(C)=O)cc1 (configuration not stated),"activity change, negative = inhibition",[1]; at 57.5 µM (top of the series),6.14% (inactive)
same,max response,[1]; [11],15.8%
same,max response,[1]; [12],23.3%
O=c1cc(-c2ccccc2)oc2cc(O)c(O)c(O)c12,"activity change, negative = inhibition",[1]; at 57.5 µM (top of the series),6.99% (inactive)
same,max response,[1]; [11],-15.3%
same,max response,[1]; [12],-4.95%
C[C@@H](O)[C@H]1C(=O)N2C(C(=O)O)=C(S[C@@H]3CN[C@H](C(=O)N(C)C)C3)[C@H](C)[C@H]12,"activity change, negative = inhibition",[1]; at 25.7 µM (top of the series),-1.28% (inactive)
same,max response,[1]; [11],-4.15%
same,max response,[1]; [12],-5.75%
COc1cc(O)c2c(c1)C(=O)c1cc(C)cc(O)c1C2=O,"activity change, negative = inhibition",[1]; at 57.5 µM (top of the series),2.34% (inactive)
same,max response,[1]; [11],7.65%
same,max response,[1]; [12],11.5%
CC/C(=C(\c1ccccc1)c1ccc(OCCN(C)C)cc1)c1ccccc1,Potency,[6],50.1 µM (active)
same,Potency,[7],50.1 µM (active)
same,Potency,[8],50.1 µM (active)
same,outcome,[2],inactive
same,Potency,[9],50.1 µM (active)
same,Potency,[10],50.1 µM (active)
same,outcome,[3],inactive
same,"activity change, negative = inhibition",[1]; at 57.5 µM (top of the series),6.58% (inactive)
same,max response,[1]; [11],6.28%
same,max response,[1]; [12],15.3%
same,outcome,[4],inactive
COc1ccc2c3c1OC1C[C@@H](O)C=C[C@@]31CCN(C)C2 (some centres not stated),"activity change, negative = inhibition",[1]; at 25.7 µM (top of the series),-1.59% (inactive)
same,"activity change, negative = inhibition",[1]; at 57.5 µM (top of the series),-3.75% (inactive)
same,max response,[1]; [11],1.47% and -27.6%
same,max response,[1]; [12],-1.31% and -11.1%
Clc1ccc(Cn2c(CN3CCCC3)nc3ccccc32)cc1,outcome,[2],inactive
same,outcome,[3],inactive
same,outcome,[5],inactive
same,"activity change, negative = inhibition",[1]; at 25.7 µM (top of the series),-4.13% (inactive)
same,max response,[1]; [11],-8.03%
same,max response,[1]; [12],-12.8%
same,outcome,[4],inactive
